# Legend:
# Experiment in all cases: DAPPL (digital affinity profiling via proximity ligation, sequencing); 10 mM Tris-HCl pH 7.5, 50 mM NaCl, 1 mM DTT, 4% glycerol, room temperature, 30 min; GST-TFs on glutathione beads, 16-mer random dsDNA library, 0.1% formaldehyde crosslink after washing; high values mean tight binding
# FLI1 = target: T1, FLI1 (Homo sapiens, UniProt Q01543 1-452); details: protein: recombinant; tags: N-terminal GST; dsDNA, one strand shown
# T1 sequence: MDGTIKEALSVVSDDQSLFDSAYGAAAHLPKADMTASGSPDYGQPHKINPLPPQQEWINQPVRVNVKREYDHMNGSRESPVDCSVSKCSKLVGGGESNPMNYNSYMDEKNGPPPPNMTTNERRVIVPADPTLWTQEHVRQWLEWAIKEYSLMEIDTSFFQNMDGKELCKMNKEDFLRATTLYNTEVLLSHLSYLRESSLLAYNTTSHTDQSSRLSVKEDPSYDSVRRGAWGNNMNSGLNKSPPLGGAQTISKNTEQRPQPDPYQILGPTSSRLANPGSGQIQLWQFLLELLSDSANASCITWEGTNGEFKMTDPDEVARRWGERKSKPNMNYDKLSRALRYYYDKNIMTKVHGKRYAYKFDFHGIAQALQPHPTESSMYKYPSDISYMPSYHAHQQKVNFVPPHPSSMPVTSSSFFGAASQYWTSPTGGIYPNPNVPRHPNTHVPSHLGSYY
# Procedure, shortened: (§1)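 A tag-only sample was pooled with DNA-barcoded human transcription factors that had been expressed in yeast as GST fusions and captured on glutathione beads. The pools were incubated for 30 min at room temperature with 200 nmole of a random double-stranded 16-mer DNA library in Tris/NaCl/DTT/glycerol buffer, then washed, crosslinked with 0.1% formaldehyde, proximity-ligated (BsaI/T4 ligase, 1 h, 37 °C), PCR-amplified and sequenced on an Illumina NextSeq500. Binding signal is each hexamer's read frequency for a factor divided by its frequency for the tag-only sample.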
# ELK1 = target: T2, ELK1 (Homo sapiens, UniProt P19419 1-428); details: protein: recombinant; tags: N-terminal GST; dsDNA, one strand shown
# T2 sequence: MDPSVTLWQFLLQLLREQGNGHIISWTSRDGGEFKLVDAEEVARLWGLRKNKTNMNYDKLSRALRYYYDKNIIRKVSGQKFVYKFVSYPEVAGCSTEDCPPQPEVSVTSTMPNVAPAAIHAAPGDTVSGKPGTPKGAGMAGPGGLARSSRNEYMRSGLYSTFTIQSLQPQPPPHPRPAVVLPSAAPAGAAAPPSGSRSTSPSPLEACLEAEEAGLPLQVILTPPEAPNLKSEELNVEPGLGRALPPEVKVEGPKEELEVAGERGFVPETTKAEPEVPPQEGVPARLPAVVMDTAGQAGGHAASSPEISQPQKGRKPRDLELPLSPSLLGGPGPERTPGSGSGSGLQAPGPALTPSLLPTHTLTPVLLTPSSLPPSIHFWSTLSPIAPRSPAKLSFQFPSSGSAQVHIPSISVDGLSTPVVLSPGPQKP
# Procedure, shortened: as §1
# GABPA = target: T3, GABPA (Homo sapiens, UniProt Q06546 1-454); details: protein: recombinant; tags: N-terminal GST; dsDNA, one strand shown
# T3 sequence: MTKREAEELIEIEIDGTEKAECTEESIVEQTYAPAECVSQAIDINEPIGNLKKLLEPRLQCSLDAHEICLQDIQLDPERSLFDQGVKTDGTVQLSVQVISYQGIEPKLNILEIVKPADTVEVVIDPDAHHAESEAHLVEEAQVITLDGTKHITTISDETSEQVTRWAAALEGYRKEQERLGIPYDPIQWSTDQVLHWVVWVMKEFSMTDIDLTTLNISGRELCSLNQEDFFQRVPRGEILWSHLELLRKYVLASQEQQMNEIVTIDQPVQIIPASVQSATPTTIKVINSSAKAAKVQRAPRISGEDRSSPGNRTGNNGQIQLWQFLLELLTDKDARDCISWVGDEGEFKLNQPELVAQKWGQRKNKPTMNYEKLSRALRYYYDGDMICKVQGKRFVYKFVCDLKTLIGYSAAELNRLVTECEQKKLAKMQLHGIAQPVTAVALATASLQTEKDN
# Procedure, shortened: as §1
# ERG = target: T4, ERG (Homo sapiens, UniProt P11308 1-479); details: protein: recombinant; tags: N-terminal GST; dsDNA, one strand shown
# T4 sequence: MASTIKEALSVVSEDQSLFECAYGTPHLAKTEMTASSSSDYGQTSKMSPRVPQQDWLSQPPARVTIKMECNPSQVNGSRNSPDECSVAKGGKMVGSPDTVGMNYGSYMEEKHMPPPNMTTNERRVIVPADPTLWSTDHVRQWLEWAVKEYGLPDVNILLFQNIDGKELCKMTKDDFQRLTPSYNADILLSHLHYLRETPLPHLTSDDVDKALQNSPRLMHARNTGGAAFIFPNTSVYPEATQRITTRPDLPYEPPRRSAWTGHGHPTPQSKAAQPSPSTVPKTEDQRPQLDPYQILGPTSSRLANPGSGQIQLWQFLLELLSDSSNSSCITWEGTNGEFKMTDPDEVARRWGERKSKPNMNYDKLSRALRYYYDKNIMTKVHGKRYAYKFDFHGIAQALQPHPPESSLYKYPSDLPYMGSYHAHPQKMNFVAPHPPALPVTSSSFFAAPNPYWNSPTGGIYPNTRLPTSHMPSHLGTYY
# Procedure, shortened: as §1
# ELF1 = ELF1 (Homo sapiens, UniProt P32519 1-619); details: protein: recombinant; tags: N-terminal GST; dsDNA, one strand shown
# ELF1, sequence (P32519 whole entry): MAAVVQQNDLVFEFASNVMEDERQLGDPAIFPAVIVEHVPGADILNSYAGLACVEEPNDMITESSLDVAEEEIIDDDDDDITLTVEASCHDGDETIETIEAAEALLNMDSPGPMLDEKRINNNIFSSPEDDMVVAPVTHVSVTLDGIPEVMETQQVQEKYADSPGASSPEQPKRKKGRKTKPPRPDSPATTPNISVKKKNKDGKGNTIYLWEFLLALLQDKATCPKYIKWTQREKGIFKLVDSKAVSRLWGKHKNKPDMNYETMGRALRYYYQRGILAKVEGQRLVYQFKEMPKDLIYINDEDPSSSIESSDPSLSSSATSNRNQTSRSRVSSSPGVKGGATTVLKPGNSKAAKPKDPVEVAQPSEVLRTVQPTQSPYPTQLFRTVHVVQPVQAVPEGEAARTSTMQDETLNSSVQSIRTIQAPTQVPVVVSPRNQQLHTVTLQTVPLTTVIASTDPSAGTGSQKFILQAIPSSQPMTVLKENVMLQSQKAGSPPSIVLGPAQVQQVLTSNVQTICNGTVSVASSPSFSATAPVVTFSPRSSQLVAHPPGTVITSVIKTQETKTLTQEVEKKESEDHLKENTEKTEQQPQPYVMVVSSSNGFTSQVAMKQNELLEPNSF
# Procedure, shortened: as §1
# EHF = target: T5, EHF (Homo sapiens, UniProt Q9NZC4 1-300); details: protein: recombinant; tags: N-terminal GST; dsDNA, one strand shown
# T5 sequence: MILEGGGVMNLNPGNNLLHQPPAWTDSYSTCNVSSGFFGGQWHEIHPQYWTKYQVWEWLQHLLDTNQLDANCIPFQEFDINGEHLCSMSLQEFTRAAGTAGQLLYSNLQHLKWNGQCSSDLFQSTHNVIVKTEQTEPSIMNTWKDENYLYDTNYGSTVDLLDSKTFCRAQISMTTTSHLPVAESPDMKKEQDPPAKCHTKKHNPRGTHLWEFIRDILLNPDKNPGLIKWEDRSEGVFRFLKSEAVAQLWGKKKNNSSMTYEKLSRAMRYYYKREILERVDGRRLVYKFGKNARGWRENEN
# Procedure, shortened: as §1
# SPI1 = SPI1 (Homo sapiens, UniProt P17947 1-270); details: protein: recombinant; tags: N-terminal GST; dsDNA, one strand shown
# Procedure, shortened: as §1
# SPIB = SPIB (Homo sapiens, UniProt Q01892 1-262); details: protein: recombinant; tags: N-terminal GST; dsDNA, one strand shown
# SPIB, sequence (Q01892 whole entry): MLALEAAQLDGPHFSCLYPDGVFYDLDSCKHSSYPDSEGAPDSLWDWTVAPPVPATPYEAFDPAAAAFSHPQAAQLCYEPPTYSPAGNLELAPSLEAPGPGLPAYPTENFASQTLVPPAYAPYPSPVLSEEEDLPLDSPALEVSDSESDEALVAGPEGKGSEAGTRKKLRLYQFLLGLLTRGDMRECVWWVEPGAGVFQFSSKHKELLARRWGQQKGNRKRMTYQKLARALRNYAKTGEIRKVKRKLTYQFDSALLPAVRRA
# Procedure, shortened: as §1
# ELK3 = target: T6, ELK3 (Homo sapiens, UniProt P41970 1-407); details: protein: recombinant; tags: N-terminal GST; dsDNA, one strand shown
# T6 sequence: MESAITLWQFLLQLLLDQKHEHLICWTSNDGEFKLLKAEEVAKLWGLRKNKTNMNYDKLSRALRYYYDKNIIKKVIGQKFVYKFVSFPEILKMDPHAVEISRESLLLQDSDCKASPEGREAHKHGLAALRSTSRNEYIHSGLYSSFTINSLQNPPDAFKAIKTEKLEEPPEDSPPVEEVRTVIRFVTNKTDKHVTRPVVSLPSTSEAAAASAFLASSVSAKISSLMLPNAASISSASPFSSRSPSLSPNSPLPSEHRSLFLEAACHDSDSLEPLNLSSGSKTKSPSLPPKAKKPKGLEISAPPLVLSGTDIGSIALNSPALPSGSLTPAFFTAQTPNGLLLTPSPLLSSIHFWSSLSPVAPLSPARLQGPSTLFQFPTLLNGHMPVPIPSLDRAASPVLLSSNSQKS
# Procedure, shortened: as §1
# FEV = target: T7, FEV (Homo sapiens, UniProt Q99581 1-238); details: protein: recombinant; tags: N-terminal GST; dsDNA, one strand shown
# T7 sequence: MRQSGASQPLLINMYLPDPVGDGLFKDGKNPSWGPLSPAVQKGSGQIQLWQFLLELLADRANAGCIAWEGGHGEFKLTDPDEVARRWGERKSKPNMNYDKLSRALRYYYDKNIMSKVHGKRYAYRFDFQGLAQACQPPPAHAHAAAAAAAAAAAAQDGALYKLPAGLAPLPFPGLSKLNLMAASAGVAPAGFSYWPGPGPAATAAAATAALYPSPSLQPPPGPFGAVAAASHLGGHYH
# Procedure, shortened: as §1
# ETV5 = ETV5 (Homo sapiens, UniProt P41161 1-510); details: protein: recombinant; tags: N-terminal GST; dsDNA, one strand shown
# ETV5, sequence (P41161 whole entry): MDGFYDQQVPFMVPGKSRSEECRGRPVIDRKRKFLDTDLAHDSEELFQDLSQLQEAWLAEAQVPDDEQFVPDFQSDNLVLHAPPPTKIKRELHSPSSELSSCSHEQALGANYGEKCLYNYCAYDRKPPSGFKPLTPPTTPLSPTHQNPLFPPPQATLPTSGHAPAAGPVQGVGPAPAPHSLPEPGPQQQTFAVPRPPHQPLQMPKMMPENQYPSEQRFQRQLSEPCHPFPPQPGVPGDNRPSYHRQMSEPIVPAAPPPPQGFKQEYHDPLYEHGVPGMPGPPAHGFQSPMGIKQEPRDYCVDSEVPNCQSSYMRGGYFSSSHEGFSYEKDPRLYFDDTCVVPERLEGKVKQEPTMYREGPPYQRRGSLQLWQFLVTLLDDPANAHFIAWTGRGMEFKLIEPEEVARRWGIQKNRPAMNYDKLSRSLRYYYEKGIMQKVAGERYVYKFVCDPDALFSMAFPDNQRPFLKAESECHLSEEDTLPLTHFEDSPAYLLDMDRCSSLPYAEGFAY
# Procedure, shortened: as §1
# HSF1 = HSF1 (Homo sapiens, UniProt Q00613 1-529); details: protein: recombinant; tags: N-terminal GST; chain copies: 3; dsDNA, one strand shown
# HSF1, sequence (Q00613 whole entry): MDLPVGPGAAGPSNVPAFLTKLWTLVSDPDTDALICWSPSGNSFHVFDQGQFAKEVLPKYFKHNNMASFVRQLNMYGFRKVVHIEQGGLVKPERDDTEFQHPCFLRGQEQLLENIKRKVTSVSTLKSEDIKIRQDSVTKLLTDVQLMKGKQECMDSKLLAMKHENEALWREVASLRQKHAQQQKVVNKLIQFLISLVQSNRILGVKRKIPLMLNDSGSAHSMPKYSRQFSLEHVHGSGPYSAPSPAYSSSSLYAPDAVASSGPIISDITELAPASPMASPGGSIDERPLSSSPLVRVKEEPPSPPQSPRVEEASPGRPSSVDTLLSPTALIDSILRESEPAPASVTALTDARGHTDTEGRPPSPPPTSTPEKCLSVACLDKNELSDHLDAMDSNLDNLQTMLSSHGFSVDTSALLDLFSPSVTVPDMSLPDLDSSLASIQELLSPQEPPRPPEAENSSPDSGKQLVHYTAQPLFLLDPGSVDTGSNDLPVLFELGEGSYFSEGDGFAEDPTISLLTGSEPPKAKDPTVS
# Procedure, shortened: as §1
# SPIC = target: T8, SPIC (Homo sapiens, UniProt Q8N5J4 1-248); details: protein: recombinant; tags: N-terminal GST; dsDNA, one strand shown
# T8 sequence: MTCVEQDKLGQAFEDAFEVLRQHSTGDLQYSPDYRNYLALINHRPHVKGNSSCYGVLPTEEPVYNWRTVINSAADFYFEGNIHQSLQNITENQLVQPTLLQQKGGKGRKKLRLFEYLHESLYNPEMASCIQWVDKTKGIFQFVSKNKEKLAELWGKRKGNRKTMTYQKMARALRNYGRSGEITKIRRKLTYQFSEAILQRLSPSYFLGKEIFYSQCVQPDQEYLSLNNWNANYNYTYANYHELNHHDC
# Procedure, shortened: as §1
# ELF4 = ELF4 (Homo sapiens, UniProt Q99607 1-663); details: protein: recombinant; tags: N-terminal GST; dsDNA, one strand shown
# ELF4, sequence (Q99607 whole entry): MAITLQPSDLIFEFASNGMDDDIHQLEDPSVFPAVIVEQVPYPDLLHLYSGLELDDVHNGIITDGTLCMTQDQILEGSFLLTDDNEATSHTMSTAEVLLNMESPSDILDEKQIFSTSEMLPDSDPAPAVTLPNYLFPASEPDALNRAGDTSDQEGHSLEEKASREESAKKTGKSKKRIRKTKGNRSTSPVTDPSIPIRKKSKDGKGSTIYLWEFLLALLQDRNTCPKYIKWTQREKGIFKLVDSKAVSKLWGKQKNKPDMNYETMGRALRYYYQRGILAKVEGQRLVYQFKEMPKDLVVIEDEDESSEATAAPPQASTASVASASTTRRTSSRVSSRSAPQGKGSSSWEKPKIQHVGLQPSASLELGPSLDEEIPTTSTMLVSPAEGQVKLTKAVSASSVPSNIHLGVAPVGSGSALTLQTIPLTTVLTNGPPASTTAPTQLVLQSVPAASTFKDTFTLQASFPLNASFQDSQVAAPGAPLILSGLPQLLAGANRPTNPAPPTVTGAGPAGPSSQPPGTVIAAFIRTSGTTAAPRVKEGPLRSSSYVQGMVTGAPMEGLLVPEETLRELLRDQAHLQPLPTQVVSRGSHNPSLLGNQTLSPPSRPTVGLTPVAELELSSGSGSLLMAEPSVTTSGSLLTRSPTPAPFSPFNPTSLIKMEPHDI
# Procedure, shortened: as §1
# ELK4 = target: T9, ELK4 (Homo sapiens, UniProt P28324-2 1-405); details: protein: recombinant; tags: N-terminal GST; dsDNA, one strand shown
# T9 sequence: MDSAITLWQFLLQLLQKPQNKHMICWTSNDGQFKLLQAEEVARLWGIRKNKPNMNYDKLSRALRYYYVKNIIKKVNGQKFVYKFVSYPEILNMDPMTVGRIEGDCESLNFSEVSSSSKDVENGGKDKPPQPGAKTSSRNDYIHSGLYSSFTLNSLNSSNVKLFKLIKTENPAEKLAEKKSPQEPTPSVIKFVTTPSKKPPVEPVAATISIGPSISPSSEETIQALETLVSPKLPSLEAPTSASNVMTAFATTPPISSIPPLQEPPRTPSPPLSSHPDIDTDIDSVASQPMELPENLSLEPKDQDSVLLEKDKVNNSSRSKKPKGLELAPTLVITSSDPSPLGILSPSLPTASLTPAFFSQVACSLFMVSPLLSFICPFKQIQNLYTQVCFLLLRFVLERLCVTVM
# Procedure, shortened: as §1
# ETV2 = target: T10, ETV2 (Homo sapiens, UniProt O00321 1-342); details: protein: recombinant; tags: N-terminal GST; dsDNA, one strand shown
# T10 sequence: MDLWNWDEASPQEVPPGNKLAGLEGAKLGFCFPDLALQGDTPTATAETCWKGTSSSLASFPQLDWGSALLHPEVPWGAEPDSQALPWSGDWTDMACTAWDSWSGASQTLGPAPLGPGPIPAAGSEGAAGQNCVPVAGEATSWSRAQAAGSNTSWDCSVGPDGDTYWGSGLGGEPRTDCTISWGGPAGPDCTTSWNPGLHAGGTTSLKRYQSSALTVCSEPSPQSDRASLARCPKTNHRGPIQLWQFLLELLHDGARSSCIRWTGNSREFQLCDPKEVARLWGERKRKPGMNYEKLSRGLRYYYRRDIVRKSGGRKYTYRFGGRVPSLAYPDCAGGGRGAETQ
# Procedure, shortened: as §1
# ELF3 = target: T11, ELF3 (Homo sapiens, UniProt P78545 1-371); details: protein: recombinant; tags: N-terminal GST; dsDNA, one strand shown
# T11 sequence: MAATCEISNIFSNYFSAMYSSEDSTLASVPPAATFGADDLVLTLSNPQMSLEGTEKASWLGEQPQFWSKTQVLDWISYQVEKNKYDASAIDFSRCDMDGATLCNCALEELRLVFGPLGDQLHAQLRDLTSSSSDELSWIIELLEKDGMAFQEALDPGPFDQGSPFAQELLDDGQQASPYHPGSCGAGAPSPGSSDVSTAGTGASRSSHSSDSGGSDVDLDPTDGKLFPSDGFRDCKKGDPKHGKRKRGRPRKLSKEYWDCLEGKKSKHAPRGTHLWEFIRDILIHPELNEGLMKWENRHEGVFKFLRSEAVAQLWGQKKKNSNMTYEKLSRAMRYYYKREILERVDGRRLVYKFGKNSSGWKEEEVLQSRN
# Procedure, shortened: as §1
# CRX = CRX (Homo sapiens, UniProt O43186 1-299); details: protein: recombinant; tags: N-terminal GST; dsDNA, one strand shown
# CRX, sequence (O43186 whole entry): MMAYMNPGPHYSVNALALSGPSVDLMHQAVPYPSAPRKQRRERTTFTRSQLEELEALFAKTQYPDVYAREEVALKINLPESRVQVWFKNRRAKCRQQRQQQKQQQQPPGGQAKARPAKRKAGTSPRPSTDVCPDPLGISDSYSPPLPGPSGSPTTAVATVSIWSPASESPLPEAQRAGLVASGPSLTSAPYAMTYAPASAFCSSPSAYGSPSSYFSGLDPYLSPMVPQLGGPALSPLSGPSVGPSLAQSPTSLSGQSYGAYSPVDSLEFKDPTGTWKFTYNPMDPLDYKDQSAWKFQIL
# Procedure, shortened: as §1
# ETV1 = ETV1 (Homo sapiens, UniProt P50549 1-477); details: protein: recombinant; tags: N-terminal GST; dsDNA, one strand shown
# ETV1, sequence (P50549 whole entry): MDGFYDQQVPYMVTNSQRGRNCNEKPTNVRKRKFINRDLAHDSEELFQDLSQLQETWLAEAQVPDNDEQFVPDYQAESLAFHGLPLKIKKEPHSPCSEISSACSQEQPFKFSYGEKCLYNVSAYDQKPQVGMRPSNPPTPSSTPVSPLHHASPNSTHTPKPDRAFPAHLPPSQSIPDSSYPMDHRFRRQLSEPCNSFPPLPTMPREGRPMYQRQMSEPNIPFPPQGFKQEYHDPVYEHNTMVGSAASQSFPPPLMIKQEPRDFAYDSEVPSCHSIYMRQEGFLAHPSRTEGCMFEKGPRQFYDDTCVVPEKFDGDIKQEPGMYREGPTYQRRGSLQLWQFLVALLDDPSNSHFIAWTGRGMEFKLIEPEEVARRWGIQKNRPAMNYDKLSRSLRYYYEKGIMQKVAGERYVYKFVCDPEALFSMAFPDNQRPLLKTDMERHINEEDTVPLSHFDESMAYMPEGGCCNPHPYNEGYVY
# Procedure, shortened: as §1
sequence,measurement,setting,value
AAAAAT,binding signal,FLI1,"1.28 fold enrichment (6-mer frequency, TF over GST control)"
same,binding signal,ELK1,"1.24 fold enrichment (6-mer frequency, TF over GST control)"
same,binding signal,GABPA,"1.31 fold enrichment (6-mer frequency, TF over GST control)"
same,binding signal,ERG,"1.26 fold enrichment (6-mer frequency, TF over GST control)"
same,binding signal,ELF1,"1.31 fold enrichment (6-mer frequency, TF over GST control)"
same,binding signal,EHF,"1.37 fold enrichment (6-mer frequency, TF over GST control)"
same,binding signal,SPI1,"1.29 fold enrichment (6-mer frequency, TF over GST control)"
same,binding signal,SPIB,"1.43 fold enrichment (6-mer frequency, TF over GST control)"
same,binding signal,ELK3,"1.39 fold enrichment (6-mer frequency, TF over GST control)"
same,binding signal,FEV,"1.27 fold enrichment (6-mer frequency, TF over GST control)"
same,binding signal,ETV5,"1.3 fold enrichment (6-mer frequency, TF over GST control)"
same,binding signal,HSF1,"1.5 fold enrichment (6-mer frequency, TF over GST control)"
same,binding signal,SPIC,"1.25 fold enrichment (6-mer frequency, TF over GST control)"
same,binding signal,ELF4,"1.38 fold enrichment (6-mer frequency, TF over GST control)"
same,binding signal,ELK4,"1.31 fold enrichment (6-mer frequency, TF over GST control)"
same,binding signal,ETV2,"1.49 fold enrichment (6-mer frequency, TF over GST control)"
same,binding signal,ELF3,"1.25 fold enrichment (6-mer frequency, TF over GST control)"
same,binding signal,CRX,"1.4 fold enrichment (6-mer frequency, TF over GST control)"
same,binding signal,ETV1,"1.26 fold enrichment (6-mer frequency, TF over GST control)"
